# ± gives the standard deviation of the averaged measurements. Whole data set: some 33,000 sequences, median “E-score (rank enrichment, -0.5 to 0.5)” near -0.0068, cut for the highest 2% near 0.24. The entries come from a sample that favours the highest values as a whole.
# System: muMax20 (Max(13-93) K31hArg/K57hArg, M65Nle)
# Experiment: PBM 8-mer E-score (E-score (rank enrichment, -0.5 to 0.5)); higher = stronger preferential binding
# Experimental: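 Protein binding microarray (universal PBM chip covering all 10-mers in fixed probe flanks) with chemically synthesized human Max(13-93) bHLH-LZ analogs (not full-length Max) bearing noncanonical residues (hArg, Tha, Aib, Nle at 65) and aromatic Cys staples. Read-out per 8-mer (and its reverse complement): E-score (rank-based enrichment, -0.5 to 0.5) and Z-score of median probe intensity.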
row,Sequence,PBM 8-mer E-score
1,CCCGGTCA,-0.139 ± 0.064
2,CCGTGATA,-0.0912 ± 0.033
3,ACCCACGT,0.341 ± 0.11
4,CCTCGTTA,-0.00353 ± 0.0057
5,ACACATGC,0.22 ± 0.019
6,GACTAAGC,-0.239 ± 0.043
7,ATTTGAAA,0.203 ± 0.025
8,ACCACGTA,-0.0417 ± 0.022
9,GAATATTA,0.137 ± 0.083
10,AGACGTGA,0.104 ± 0.027
11,AACTTCGA,0.0671 ± 0.04
12,ACATCATG,0.07 ± 0.031
13,ATGTAACA,0.244 ± 0.057
14,GCCAATTA,-0.00292 ± 0.022
15,AAACTCCA,-0.0494 ± 0.085
16,ATGTGTGA,0.192 ± 0.13
17,AATAGTAT,0.24 ± 0.012
18,CCGCGAGG,-0.191 ± 0.082
19,TAATCACA,0.264 ± 0.042
20,CCTTTACA,0.173 ± 0.094
21,CAATCGTA,0.18 ± 0.038
22,CCTGTACA,0.0242 ± 0.16
23,GAATCCAC,0.0142 ± 0.053
24,GCATGGTA,0.142 ± 0.082
25,AACAAATT,0.269 ± 0.049

row,Sequence,PBM 8-mer E-score
1,AGGGGTAG,0.123 ± 0.011
2,AAATCAAT,0.192 ± 0.01
3,CAGGCTGG,-0.172 ± 0.05
4,GTGTGTTA,0.268 ± 0.0066
5,ATGCAATG,-0.00261 ± 0.02
6,CATATTTA,0.288 ± 0.0037
7,CAGCCAAG,-0.147 ± 0.066
8,AAATCGTA,0.248 ± 0.024
9,ATGGTAAC,0.26 ± 0.046
10,AATATTTA,0.287 ± 0.011
11,CCTTCGCG,-0.228 ± 0.019
12,CTACTACA,0.146 ± 0.08
13,CAATCACA,0.122 ± 0.095
14,AAAAACCT,0.25 ± 0.024
15,GCAGGTGA,-0.0216 ± 0.0013
16,AATCAGCT,0.298 ± 0.065
17,CACGTTAG,0.0823 ± 0.07
18,TAATCTGA,-0.0143 ± 0.051
19,ATTATTAA,0.212 ± 0.035
20,CTTAGTAA,0.0409 ± 0.1
21,CTAAAGTC,-0.208 ± 0.11
22,ACACTGTG,0.0421 ± 0.2
23,AAACCCAA,0.265 ± 0.0051
24,GATTGCCA,-0.0436 ± 0.034
25,ACAGGCAT,-0.0411 ± 0.063

row,Sequence,PBM 8-mer E-score
1,ACGTATCA,0.243 ± 0.11
2,TCGAAACA,0.00709 ± 0.067
3,CCCCACCC,0.165 ± 0.027
4,GACGTAAC,0.0633 ± 0.061
5,CCCACGCA,-0.043 ± 0.11
6,CAAATGGA,-0.0819 ± 0.12
7,CTGACTAC,-0.0404 ± 0.19
8,ATACCAAG,0.0843 ± 0.073
9,AACCTTCC,0.0123 ± 0.0059
10,GGCGTACA,-0.082 ± 0.02
11,CTAATAAA,0.163 ± 0.024
12,ACCGCGTG,0.294 ± 0.022
13,ATGAATTG,0.179 ± 0.062
14,CTGTGAAA,0.0471 ± 0.025
15,ACATCCGC,-0.188 ± 0.099
16,GCGTGGTA,0.148 ± 0.095
17,AATACACG,0.256 ± 0.027
18,CTGAGCAG,-0.139 ± 0.067
19,ATTCGCCA,-0.152 ± 0.018
20,CGGTTCCA,-0.282 ± 0.0036
21,ATAGCGTG,0.161 ± 0.019
22,CCCTCATA,0.135 ± 0.065
23,AAAAGACA,0.237 ± 0.011
24,TCCACGCA,0.0588 ± 0.069
25,ATTATTAC,0.255 ± 0.028

row,Sequence,PBM 8-mer E-score
1,CATGAATA,0.192 ± 0.13
2,AATATGGC,0.24 ± 0.07
3,AACGACCA,0.0599 ± 0.047
4,AGTGTGAA,0.254 ± 0.011
5,GTTTTCAA,0.258 ± 0.079
6,AGGCGGGA,0.0523 ± 0.011
7,AATGGTAG,0.0638 ± 0.072
8,AAGTATAT,0.183 ± 0.0083
9,ATAACTAT,0.241 ± 0.0068
10,AGCTCCTG,-0.171 ± 0.17
11,AAATAATC,0.0578 ± 0.046
12,AGCACGCA,0.00177 ± 0.16
13,ATGCATTC,0.215 ± 0.1
14,AGTAACAG,0.142 ± 0.024
15,CGTTATAG,0.262 ± 0.046
16,ATAAACGA,0.229 ± 0.033
17,AAGATGTA,0.237 ± 0.094
18,GATGCGTA,0.0917 ± 0.02
19,CTCAGTGC,-0.224 ± 0.0089
20,GGCACGAC,0.0476 ± 0.078
21,CCCAATTA,0.187 ± 0.097
22,ACGACGCA,0.00737 ± 0.11
23,GCCTACGC,-0.109 ± 0.09
24,GACATATC,0.135 ± 0.032
25,ATTAAACG,0.287 ± 0.003

row,Sequence,PBM 8-mer E-score
1,TAATGGTA,0.193 ± 0.013
2,GGTGGTAA,0.0953 ± 0.084
3,GGTTTCAA,0.0825 ± 0.073
4,AATAATGT,0.258 ± 0.068
5,CCGTCGTC,-0.109 ± 0.011
6,AACGTAAG,-0.0553 ± 0.13
7,CGTCGGGC,-0.152 ± 0.008
8,AATATAAG,0.207 ± 0.045
9,TAAAAACA,0.171 ± 0.018
10,AACTACAA,0.0818 ± 0.066
11,GCGTGTTA,0.195 ± 0.089
12,AAGTATAA,0.215 ± 0.033
13,ACATATAC,0.159 ± 0.052
14,TGTGAAAA,0.289 ± 0.071
15,TGCATGCA,0.0968 ± 0.12
16,ACCGGACT,-0.151 ± 0.13
17,AAAAATGG,0.153 ± 0.002
18,GGAAGTAA,0.207 ± 0.022
19,CCTCGATC,-0.0647 ± 0.046
20,ATAGTAGA,0.253 ± 0.031
21,AAAGGCTA,-0.0552 ± 0.0014
22,CACACGCG,0.258 ± 0.038
23,CCTCCGAA,-0.0791 ± 0.039
24,GGAAACAA,0.0706 ± 0.057
25,GCGCCTCA,-0.0397 ± 0.1

row,Sequence,PBM 8-mer E-score
1,ATTACAGG,0.236 ± 0.066
2,ACCCAGTG,-0.0911 ± 0.074
3,ACATTTAA,0.258 ± 0.14
4,AATACAAG,0.137 ± 0.0018
5,ACGGCACC,-0.104 ± 0.13
6,ATGTGTGG,0.104 ± 0.095
7,AACGTTGA,0.212 ± 0.038
8,CGATGTGA,-0.012 ± 0.0036
9,ATCAACAG,0.116 ± 0.0076
10,AAAACATT,0.127 ± 0.061
11,GATATTAC,0.121 ± 0.015
12,ATAGTTAC,0.181 ± 0.06
13,CAAACACA,0.181 ± 0.095
14,TATTAACA,0.128 ± 0.13
15,GACGATAA,0.0693 ± 0.077
16,CACGTGGG,0.447 ± 0.062
17,ACCCGCCC,0.172 ± 0.024
18,AACTCCTT,0.132 ± 0.07
19,GATATGTA,0.103 ± 0.057
20,CTTAGACC,-0.135 ± 0.073
21,AAGTATGA,0.071 ± 0.059
22,ACCAATTG,0.211 ± 0.013
23,ATATCATA,0.253 ± 0.14
24,TCTGACAA,-0.0236 ± 0.026
25,ACACGTAT,0.218 ± 0.052

row,Sequence,PBM 8-mer E-score
1,AGCACCTG,-0.0212 ± 0.043
2,CAATAATG,0.117 ± 0.023
3,GACGGATA,-0.139 ± 0.049
4,AAAGAAAA,0.263 ± 0.074
5,GACTTCTA,-0.149 ± 0.025
6,GATCCAAC,-0.0916 ± 0.056
7,CATCGCAA,0.0394 ± 0.039
8,ACGGTGTG,-0.143 ± 0.056
9,ATGCAACA,0.211 ± 0.041
10,AGGTGACG,-0.141 ± 0.091
11,ATATAAAT,0.308 ± 0.0047
12,GTGAGTGA,-0.073 ± 0.17
13,TAAGTGTA,0.159 ± 0.064
14,CTCCCAGC,-0.118 ± 0.04
15,ATGTATTG,0.251 ± 0.048
16,AACTGAAA,0.146 ± 0.092
17,ATATAACA,0.262 ± 0.032
18,CTGTCACA,0.00831 ± 0.13
19,AGTGTATC,0.123 ± 0.049
20,CTGGAAGA,0.0596 ± 0.037
21,CCAGCTCG,-0.23 ± 0.058
22,GTACATAA,0.175 ± 0.0024
23,AAGGGAAG,0.201 ± 0.074
24,AAACATAG,0.126 ± 0.018

# Reference: the supplement of paper PMC12636033
